Compound activity (PubChem)
DAX1 inh-1 – DAX1 (NR0B1) inhibition, primary screen | hit rate 1.1% among 370,000 | HEK293T StAR-luciferase reporter, SF-1/DAX-1 repression relief | inhibition, % at 6.8 µM;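 active = inhibition above the mean over all tested compounds plus 3 SD, cut at about 3.6% in these data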;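 note: 0% = DAX-1 cells with DMSO and 100% = cells lacking DAX-1 with DMSO; higher inhibition means more luminescence from relief of DAX-1 repression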
hcDAF12 agonist – activators of H. contortus DAF-12 nuclear receptor. AID 652067. activation, % at 6.8 µM. hit rate 1.4% among 370,000. HEK293 hcDAF-12 lit1-tk-luc reporter, luminescence; 0% DMSO, 100% Δ7-dafachronic acid;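 active = activation above the mean of all tested compounds plus 3 SD, cut at about 5.5% in these data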;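 note: 100% = response to 3 µM Δ7-dafachronic acid high control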
SMARCA2 activ – increases SMARCA2 function in MMTV reporter cells | MG213 cells, MMTV-luciferase reporter, dexamethasone, overnight | activation, % at 9.1 µM | hit rate 1% among 370,000; in the data active = activation above about 7.8%;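 note: 0% = vehicle wells and 100% = reference activator wells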
ssDAF-12 act – S. stercoralis DAF-12 activation, primary screen; HEK293 ssDAF-12/GRIP1 lit1-tk-luc reporter, luminescence; % of 3 µM dafachronic acid response; activation, % at 6.8 µM; hit rate 1% among 370,000; AID 652126;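 active = activation above the mean over all tested compounds plus 3 SD, cut at about 0.9% in these data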;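 note: 0% = DMSO-only wells and 100% = 3 µM delta7-dafachronic acid wells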
DAX1 inh-2 – inhibits human nuclear receptor DAX1. HEK293 Gal4-DAX1 luciferase reporter, luminescence. inhibition, % at 6.75 µM. hit rate 0.99% among 340,000;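 active = inhibition above the mean over all tested compounds plus 3 SD, cut at about 4.2% in these data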;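 note: 0% = DAX1-transfected cells with DMSO and 100% = empty-vector control cells with DMSO; inhibition shows as a rise in luminescence from relieved DAX1 repression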
Target sequence (P51843 207-470 limits assumed): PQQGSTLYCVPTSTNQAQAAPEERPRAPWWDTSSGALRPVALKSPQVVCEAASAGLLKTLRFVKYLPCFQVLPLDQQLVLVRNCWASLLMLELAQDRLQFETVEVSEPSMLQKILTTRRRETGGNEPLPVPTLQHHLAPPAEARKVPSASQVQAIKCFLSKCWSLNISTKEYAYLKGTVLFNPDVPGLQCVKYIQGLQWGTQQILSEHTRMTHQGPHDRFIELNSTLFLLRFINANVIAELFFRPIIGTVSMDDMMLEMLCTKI
hgDAF-12 ag – agonists of H. glycines DAF-12 nuclear receptor; HEK293 GAL4-hgDAF12 UAS-luciferase reporter, agonist luminescence; normalized to butyrate control; activation, % at 6.8 µM; hit rate 1.8% among 370,000; AID 687014;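 active = activation above a cutoff set at the mean of all screened compounds plus 3 SD, cut at about 10% in these data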;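 note: 0% = DMSO wells and 100% = sodium butyrate wells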
hgDAF12 ag – hgDAF-12 agonism, confirmation assay | activation, % at 6.8 µM | shares compounds with hgDAF-12 ag | HEK293 GAL4-hgDAF12 luciferase reporter, agonist mode; percent of butyrate response | hit rate 80% among 3,300;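 active = mean activation over triplicate wells above the hit cutoff derived from the earlier primary screen, cut at about 11% in these data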;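 note: 0% = DMSO low control and 100% = 2 mM sodium butyrate high control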
LXRb DAF12 ctr – counter-screen for DAF-12 agonists: agonists of human LXR-beta. shares compounds with hgDAF-12 ag. HEK293 Gal4-LXR luciferase reporter, 24 h. activation, % at 6.8 µM. 3,300 tested, under 10 active;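 active = mean activation of the triplicate above a set limit carried over from the primary screen, none filed active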
Target sequence (P55055 whole entry, looked up, the tested form may be a part): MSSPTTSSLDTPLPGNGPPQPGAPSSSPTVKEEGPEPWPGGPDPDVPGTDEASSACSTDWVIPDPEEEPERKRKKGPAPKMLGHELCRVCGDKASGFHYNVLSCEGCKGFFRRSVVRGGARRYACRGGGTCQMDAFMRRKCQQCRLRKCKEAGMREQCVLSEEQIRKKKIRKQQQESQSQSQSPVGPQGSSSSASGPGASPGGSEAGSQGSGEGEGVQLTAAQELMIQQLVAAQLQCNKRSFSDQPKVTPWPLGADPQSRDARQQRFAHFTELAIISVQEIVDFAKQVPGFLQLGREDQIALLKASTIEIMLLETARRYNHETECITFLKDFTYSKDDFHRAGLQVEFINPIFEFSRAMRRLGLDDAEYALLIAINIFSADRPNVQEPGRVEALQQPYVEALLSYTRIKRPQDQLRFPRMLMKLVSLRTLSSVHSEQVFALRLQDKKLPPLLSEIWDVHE
* marks the source's active call; other numbers are inactive results. This is a sample that favours compounds with a hit; in the whole collection about 4.8% have one here.

Screening CN(C)C=Nc1ncc2c([nH]c3ccccc32)c1C#N returned DAX1 inh-1 0.5, hcDAF12 agonist -0.9, SMARCA2 activ 0.7, ssDAF-12 act -1.6, DAX1 inh-2 0.0, hgDAF-12 ag 21.7*, hgDAF12 ag 6.6 and LXRb DAF12 ctr 0.2.
Screening CCC(=O)Nc1ccc2oc(-c3cccnc3)nc2c1 returned DAX1 inh-1 1.4, hcDAF12 agonist 0.2, SMARCA2 activ 2.1, ssDAF-12 act -1.2, DAX1 inh-2 3.1 and hgDAF-12 ag 4.4.
Screening O=S(=O)(c1cccs1)N1CN(CC2CCCO2)c2nc3ccccc3nc21 (stereo not given) returned DAX1 inh-1 0.7, hcDAF12 agonist -1.7, SMARCA2 activ -0.3, ssDAF-12 act -1.2, DAX1 inh-2 -0.1 and hgDAF-12 ag -0.2.
`COCC1CCN(C(=O)c2cc(COc3ccc(F)cc3F)on2)C1` (stereo not given) gave DAX1 inh-1 1.8, hcDAF12 agonist -1.5, SMARCA2 activ -0.2, ssDAF-12 act -1.1, DAX1 inh-2 0.2 and hgDAF-12 ag -0.8.
O=C(Nc1ccccn1)C12CC3CC(C1)CC(C(=O)Nc1ccccn1)(C3)C2 was read as DAX1 inh-1 -1.3, hcDAF12 agonist -0.7, SMARCA2 activ -6.9, ssDAF-12 act -1.4, DAX1 inh-2 -1.3 and hgDAF-12 ag 0.3.
`CCc1cccc(CC)c1C(O)c1cccnc1` (stereo not given) gave DAX1 inh-1 0.7, hcDAF12 agonist -0.2, SMARCA2 activ -5.7, ssDAF-12 act -0.6, DAX1 inh-2 -0.1 and hgDAF-12 ag 0.7.
`CSc1nc(-c2ccc(N(C)C)cc2)c(C#N)c(=O)n1C` gave DAX1 inh-1 1.6, hcDAF12 agonist 2.4, SMARCA2 activ 2.2, ssDAF-12 act -0.5, DAX1 inh-2 0.7, hgDAF-12 ag 14.3*, hgDAF12 ag 5.9 and LXRb DAF12 ctr 0.2.
Screening O=C(Cc1ccccc1[N+](=O)[O-])NCc1ccccc1Cl returned DAX1 inh-1 3.5, hcDAF12 agonist 4.0, SMARCA2 activ 3.7, ssDAF-12 act 0.1, DAX1 inh-2 0.5, hgDAF-12 ag 13.7*, hgDAF12 ag 13.7* and LXRb DAF12 ctr 0.4.
For N#Cc1cccc(-n2cc(COC(=O)NCCc3ccccc3)nn2)c1 the results were DAX1 inh-1 0.2, hcDAF12 agonist -0.1, SMARCA2 activ 0.0, ssDAF-12 act -0.4 and hgDAF-12 ag 1.6.
For COC(=O)c1c(NC(=O)C(=O)NCCCN2CCOCC2)sc2c1CC(C)(C)OC2 the results were DAX1 inh-1 0.1, hcDAF12 agonist -2.3, SMARCA2 activ -1.3, ssDAF-12 act -0.7, DAX1 inh-2 0.0 and hgDAF-12 ag -0.1.
For O=c1c2ccccc2oc2ccc(NCCCN3CCOCC3)cc12 the results were DAX1 inh-1 2.7, hcDAF12 agonist 3.2, SMARCA2 activ 6.0, ssDAF-12 act -0.7, DAX1 inh-2 3.0, hgDAF-12 ag 13.4*, hgDAF12 ag 15.7* and LXRb DAF12 ctr 0.7.
COC(=O)c1ccc(OCC(O)CN(CC(C)C)CC(C)C)cc1 (stereo not given) was read as DAX1 inh-1 -0.5, hcDAF12 agonist -1.0, SMARCA2 activ -0.2, ssDAF-12 act -0.8, DAX1 inh-2 0.2 and hgDAF-12 ag -0.8.
`Cc1nn(-c2ccccc2)c(N)c1Sc1cccc([N+](=O)[O-])c1` gave DAX1 inh-1 -1.2, hcDAF12 agonist -3.9, SMARCA2 activ -2.5, ssDAF-12 act -0.8, DAX1 inh-2 -1.5 and hgDAF-12 ag 5.3.
For CCC(Sc1nc(-c2ccccc2)c(C#N)c(=O)[nH]1)C(=O)Nc1cc(C)on1 (stereo not given) the results were DAX1 inh-1 1.0, hcDAF12 agonist -0.2, SMARCA2 activ -1.8, ssDAF-12 act -1.6, DAX1 inh-2 0.7 and hgDAF-12 ag -1.5.
`COc1ccc(O)c(C(=O)CC(=O)c2ccccc2C)c1` gave DAX1 inh-1 1.2, hcDAF12 agonist 2.5, SMARCA2 activ 1.6, ssDAF-12 act -0.5, DAX1 inh-2 4.8*, hgDAF-12 ag 23.1*, hgDAF12 ag 10.2 and LXRb DAF12 ctr 0.6.
O=C(NCCCN1CCOCC1)c1cc(-c2ccc3c(c2)OCO3)nc2ccccc12 was read as DAX1 inh-1 -0.4, hcDAF12 agonist 0.9, SMARCA2 activ -2.0, ssDAF-12 act -1.8, DAX1 inh-2 -1.0 and hgDAF-12 ag 0.1.
Screening O=C(Nc1ccc2c(c1)OCO2)C1COc2ccccc2O1 (stereo not given) returned DAX1 inh-1 0.6, hcDAF12 agonist 4.2, SMARCA2 activ 2.0, ssDAF-12 act 0.2, DAX1 inh-2 0.6 and hgDAF-12 ag 8.2.
Screening Oc1ccc(-c2cn3ccccc3n2)cc1 returned DAX1 inh-1 1.8, hcDAF12 agonist 4.3, SMARCA2 activ 5.6, ssDAF-12 act 0.9, DAX1 inh-2 1.9, hgDAF-12 ag 13.4*, hgDAF12 ag 14.6* and LXRb DAF12 ctr 0.7.
`Cc1cc(C)c2nc(N)sc2c1` gave DAX1 inh-1 -0.2, hcDAF12 agonist 3.2, SMARCA2 activ 2.8, ssDAF-12 act -0.8, DAX1 inh-2 -0.6 and hgDAF-12 ag 2.5.
Cc1cc(C)c2c(CN(C)Cc3ccccc3)cc(=O)oc2c1 was read as DAX1 inh-1 0.8, hcDAF12 agonist -1.9, SMARCA2 activ 5.7, ssDAF-12 act -0.4, hgDAF-12 ag 13.5*, hgDAF12 ag -1.5 and LXRb DAF12 ctr 0.1.
O=C(NCc1ccccc1)c1cccc(COc2ccccc2Cl)c1 was read as DAX1 inh-1 -1.1, hcDAF12 agonist 2.8, SMARCA2 activ 2.6, ssDAF-12 act -1.1, DAX1 inh-2 -1.9 and hgDAF-12 ag 8.9.
`O=C(NC1CCCC1)c1cc(-c2ccc(F)cc2)on1` gave DAX1 inh-1 2.2, hcDAF12 agonist 1.1, SMARCA2 activ 4.7, ssDAF-12 act -0.3, DAX1 inh-2 5.8*, hgDAF-12 ag 23.5*, hgDAF12 ag 37.4* and LXRb DAF12 ctr 0.6.
`CS(=O)(=O)c1ccc(Cl)c(NC(=O)COC(=O)CNC(=O)c2ccc(Br)o2)c1` gave DAX1 inh-1 -1.0, hcDAF12 agonist -0.7, SMARCA2 activ -2.2, ssDAF-12 act -0.6, DAX1 inh-2 -0.9 and hgDAF-12 ag -0.6.
Screening Cc1ccc(C(=O)Nc2ncc(C)s2)o1 returned DAX1 inh-1 2.3, hcDAF12 agonist 2.9, SMARCA2 activ 4.2, ssDAF-12 act -0.4, DAX1 inh-2 0.7, hgDAF-12 ag 19.6*, hgDAF12 ag 14.8* and LXRb DAF12 ctr 0.8.
